High-throughput results from PubChem.
Most compounds without a hit are left out; they make up all but 14% or so of the library.
CRE Fsk mod – CRE-bla signaling modulation under forskolin stimulation; CHO CRE-bla reporter (cAMP response element driving beta-lactamase), forskolin EC10, beta-lactamase ratio; Potency, µM (doses to about 38.2 µM), for inactives: top-dose activity change, negative = inhibition, most hits filed as activators; 71,000 tested, 2.5% active; AID 662; active = well fitted activation curve with a large enough effect in the signal ratio, with a control signal flat, not every such curve was filed as active; inconclusive = small, poorly fitted or top-dose-only effect, or effect the other way, or a change in a side signal; the % refers to the signal ratio; also: potency is read from the fitted curve at half-maximal effect; % of control where 0% means no effect
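CHO CRE-bla cells, overnight plating in Opti-MEM with 0.5% dialyzed FBS; cpd titration + EC10 NKH 477, 3 h 37 °C; CCF4 2 h RT; ex 405/em 460 vs 530 ratio → %Activity, AC50.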
HADH2 inhib – blocks human hydroxyacyl-CoA dehydrogenase type II. Q99714. recombinant HADH2, NADH fluorescence, beta-hydroxybutyryl-CoA. Potency, µM (doses to about 57.1 µM), inactives show top-dose activity change, negative = inhibition, most hits filed as inhibitors. 73,000 tested, 3.4% active; also: potency is read from the fitted curve at half-maximal effect; % is scaled to controls: 0 for no effect and ±100 for the full control effect; nearly all actives have a fitted effect of over 60% in size
Target sequence (Q99714 whole entry, looked up, one chain of several): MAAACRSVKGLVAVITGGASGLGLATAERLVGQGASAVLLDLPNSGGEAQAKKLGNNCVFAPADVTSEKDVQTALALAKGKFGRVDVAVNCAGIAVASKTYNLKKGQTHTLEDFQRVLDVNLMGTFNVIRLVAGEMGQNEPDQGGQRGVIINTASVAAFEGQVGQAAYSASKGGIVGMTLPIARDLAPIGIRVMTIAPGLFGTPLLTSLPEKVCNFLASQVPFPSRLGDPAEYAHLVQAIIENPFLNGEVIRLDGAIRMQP
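His-tagged recombinant enzyme from E. coli, 20 nM, preincubated 15 min RT with compound; reaction started with 1 mM NAD+ and 90 uM beta-hydroxybutyryl-CoA in 100 mM Tris-HCl pH 9.0. NADH fluorescence (ex 360/em 450) read over 4 min; last-minus-first difference.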
A350 fluor – compounds fluorescent in Alexa 350 spectral region. Compound autofluorescence, 340/450 nm, Alexa 350 dye-equivalents; stronger effect = higher value. max dye-equivalent concentration, M. 59,000 tested, 11% active; in the data active = max dye-equivalent concentration above about 10 nM; inconclusive = mostly about 1.1 nM to 9.6 nM
HSD17B inh – HSD17B dehydrogenase inhibition; 75,000 tested, 7.6% active; recombinant HSD17B10, NADH fluorescence kinetic; Potency, µM (titrated, usually from 57.1 µM), for the others: at the highest dose activity change, negative = inhibition, hits mostly inhibitors; Q99714;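 also: the protocol describes HADH2 (HSD17B10) and not the HSD17B4 of the title; potency is read from the fitted curve at half-maximal effect; % is scaled to controls: 0 for no effect and ±100 for the full control effect; nearly all actives have a fitted effect of over 70% in size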
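Activity followed as NADH fluorescence increase (ex 360, em 450 nm) every 30 seconds for 4 min, using final 90 uM beta-hydroxybutyryl CoA and 1 mM NAD+. Recombinant His-tagged enzyme, 20 nM, pH 9.0 Tris buffer, 15 min compound preincubation.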
4-MU autofl – compounds fluorescent in 4-MU spectral region; compound autofluorescence, 340/450 nm, 4-MU equivalents; stronger effect = higher value; max dye-equivalent concentration, M; 59,000 tested, 11% active; in the data active = max dye-equivalent concentration above about 10 nM; inconclusive = mostly about 1.1 nM to 9.6 nM
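Intrinsic fluorescence at 340/450 nm (ex/em) was read after 15 min at room temperature in pH 8.0, 100 mM Tris. Each compound concentration expressed as 4-MU-equivalent concentration from a six-point 4-MU standard series on each plate.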
AID923 – qHTS Assay for Allosteric/Competitive Inhibitors of Caspase-1: Spectroscopic Profiling in AFC Spectral Region. compound fluorescence, AFC spectral region (405/520 nm). Potency, µM (titrated, usually from 57.5 µM), inactives show at the top dose fluorescence increase, actives largely listed as activators. 75,000 tested, 1.1% active; also: potency is read from the fitted curve at half-maximal effect; 0% is about no effect
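Titrations up to 57 uM read every 20 sec for 3 min (405/520 nm) with 50 nM caspase 1 and 5 uM Ac-WEHD-AFC, pH 7.5 HEPES buffer. Fluorescence-vs-time intercept gave baseline, scaled against on-plate AFC standard.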
* marks the source's active call; other numbers are inactive results; i = inactive; u = inconclusive; x = no result given; [ ] = dose if it differs, or a comment. Unless noted, calls follow the shape of the dose curve; as a rule, active = well fitted curve in the direction sought with a large enough effect; inconclusive = small, poorly fitted or top-dose-only effect, or another doubt; inactive = no such curve, though single readings can be large; an effect the other way counts as inactive or inconclusive.

SMILES	CRE Fsk mod	HADH2 inhib	A350 fluor	HSD17B inh	4-MU autofl	AID923
COc1ccc2nc3c(c(-c4ccccc4)c2c1)CCC3	10µM*	-13%	x	13µM*	x	-1%
Cc1cc2nc3c(c(=O)n2[nH]1)CCCC3	2%	u	x	32µM*	x	-1%
O=C(CSc1nnc2ccccn12)N1CCc2ccccc2C1	-2%	0%	u	32µM*	i	-2%
CSC1=C(C#N)C(c2ccc(C)cc2)C2=C(CCCC2=O)N1 (stereo not given)	-10%	3%	3.4e-08M*	6%	2.9e-08M*	3%
Nc1ccccc1NC(=O)c1ccccc1N	u	2%	1.3e-07M*	32µM*	1.4e-07M*	3%
CS(=O)(=O)N(CC(=O)N1CCN(c2ccccc2F)CC1)c1cccc(C(F)(F)F)c1	-17%	-2%	x	0%	x	1%
CC(C)C[C@@H](CC(=O)N[C@@H](CCC(=O)O)CC(=O)O)NC(=O)[C@@H]1CNCC[C@H]1NC(=O)C[C@H](CCCN)NC(=O)C[C@H](CO)NC(=O)[C@@H]1CNCC[C@H]1N	u	2%	x	x	x	x
Cn1c2ccccc2c2cnn(CC(=O)O)c(=O)c21	x	-30%	x	u	x	5%
CCOC(=O)C1=C(C)OC(N)=C(C#N)C1c1cc2c(cc1Br)OCO2 (stereo not given)	5%	u	u	-29%	i	13%
Nc1nonc1N1CCCCC1	5%	12%	i	14%	i	-1%
Cc1c(C(=O)COC(C)(C)C)[nH]c2ccccc12	u	-11%	i	u	i	-1%
CC(=O)COc1ccc2c3c(c(=O)oc2c1C)CCCCC3	2µM*	13µM*	8e-08M*	13µM*	7e-08M*	0%
CCOC(=O)N1CCC(NC(=O)Cn2nc(-c3ccccc3)ccc2=O)CC1	u	5%	i	-1%	i	0%
CCCN1CCN(C(c2cc3cc4c(cc3[nH]c2=O)OCO4)c2nnnn2C(C)(C)C)CC1 (stereo not given)	2%	25µM*	1.2e-06M*	32µM*	1.7e-06M*	9%
C=CCn1cnc2c(c1=O)c1nc3ccccc3nc1n2-c1ccc(Cl)cc1	x	x	3.5e-08M*	x	3.2e-08M*	x
FC(F)C(F)(F)C1=CC(c2ccccc2)=NCCN1	0%	-7%	x	-4%	x	3%
COc1ccc(-c2nc(SC)n(C(=O)c3ccco3)n2)cc1	-7%	20µM*	8.3e-08M*	32µM*	7.3e-08M*	-1%
Cn1c(=O)c2c(nc3sccn32)n(C)c1=O	u	-9%	i	9%	i	-1%
Cc1c(C(=O)O)oc2c1C(O)CCC2 (stereo not given)	3%	u	i	-15%	i	-2%
CCCN(CC1CC1)c1nc(C)nc(Nc2c(Cl)cc(Cl)cc2Cl)c1Cl	u	12%	i	-5%	i	3%
CC(=O)O[C@]12CC[N@+]3(C)CCCC[C@@H]3[C-]1Nc1ccccc12	-15%[7.6 µM]	13%[11.4 µM]	i	6%[11.4 µM]	i	2%[11.5 µM]
COc1ccccc1N(C(=O)c1snc(C(N)=O)c1N)C(C(=O)NCCC(C)C)c1ccco1 (stereo not given)	-1%	-15%	2.2e-07M*	u	2.4e-07M*	13%
CCOc1ccc(-c2cc(C(=O)N3CCN(c4ccccn4)CC3)c3ccccc3n2)cc1	-3%	u	u	-141%	1.3e-08M*	-1%
CNc1nnc(-c2cccc(N(C)C)c2)s1	u	-10%	4.3e-08M*	32µM*	3.6e-08M*	7%
O=C(c1ccco1)n1nc(-c2ccc(Cl)cc2)nc1NCc1ccco1	-13%	-3%	1.6e-08M*	36%	1.8e-08M*	0%
CCCCCCOC(=O)C(C#N)c1nc2ccccc2nc1N1CCCCC1 (stereo not given)	u	1%	1.1e-08M*	34%	u	12%
Cc1cc(C)c2nc(SCC(=O)N3CCCCC3)c(C#N)cc2c1	-14%	7%	u	0%	u	1%
C=C1C(=O)O[C@@H]2[C@H]3O[C@]3(C)CCC=C(C)CC[C@@H]12	u	10%	i	-2%	i	0%
